# Screen size: about 1,800 compounds; fewer than 10 were called active. About 16% were inconclusive and are not listed. Not all results are given here. Results with a measured potency or affinity are listed apart. Unmarked numbers belong to inactive results.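 The calls were made as follows: active = compound lowering the normal-ribosome reporter at least twice as much as the humanized-ribosome reporter, growth loss under a set limit; inconclusive = no clear call, values can overlap the other calls; inactive = the rest.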
# Test: growth inhibition of wild-type GFP E. coli versus G2058-humanized strain, dose response, G2058 mutant RFP vs wild-type GFP, cherry-pick, two tests (AID 1035470)
# Conditions: E. coli WT-GFP vs G2058-humanized RFP, fluorescence, 24 h; series mostly up to 50 µM; activity change, negative = inhibition: at the top concentration
row,SMILES,"activity change, negative = inhibition"
1,COc1ccc(Nc2nc(N)c([N+](=O)[O-])c(N3CCCC3)n2)cc1,2.69
2,CS(=O)(=O)c1ccc(Cl)c(NC(=O)CSc2nncn2-c2ccccc2)c1,-10.3
3,c1ccc(CSCc2ccccc2)cc1,-7.54
4,O=C(Nc1ccc(Cl)c(Cl)c1)N[C@@H]1CC[C@@H](CCn2cc(C3CCCCC3)nn2)O[C@H]1CO,-14.9
5,CCOc1ccc(NC(=O)CCc2nnc3ccc(N4CCC(C)CC4)nn23)cc1,-4.54
6,Cc1csc(SCc2nc3scc(-c4ccccc4)c3c(=O)[nH]2)n1,-4.09
7,CC(C)(C)c1ccc2c(c1)C(c1ccc3c(c1)OCO3)CC(=O)O2 (stereo unspecified),-8.87
8,Cc1ccccc1Nc1c(-c2cccnc2)nc2ccc(Br)cn12,6.1
9,CC1(CCC(=O)N2CCCC(N3CCN(c4ccc(F)cc4)CC3)C2)CC1 (stereo unspecified),-9.89
10,C=CCn1c(C)cc(C(=O)CSc2nnc(C3CC3)n2C2CC2)c1C,-7.34
11,c1ccc(-c2sc3ccccc3c2-c2ccc(OCCN3CCCCC3)cc2)cc1,-14.3
12,CN(C(=O)COC(=O)CSc1ccc(C(N)=O)cc1[N+](=O)[O-])C1CCCCC1,4.54
13,CC(C)OCCCNC(=O)c1ccc(CS(=O)(=O)c2cccc(C(F)(F)F)c2)o1,-6.78
14,COc1ccc(C(=O)Nc2cccc3ccccc23)cc1,-12.3
15,CCS(=O)(=O)N1CCN(c2ccc([N+](=O)[O-])c(NCC3CCCO3)c2)CC1 (stereo unspecified),2.49
16,Cc1nn(S(=O)(=O)c2ccc(Cl)cc2)c(C)c1Sc1ccc([N+](=O)[O-])cc1,2.39
17,C[C@@H]1CN([C@@H](C)CO)C(=O)c2cc(NC(=O)Nc3cccc4ccccc34)ccc2O[C@@H](C)CCCCO[C@@H]1CN(C)C(=O)CCCN(C)C,-4.58
18,O=C(COC(=O)C1CC2C=CC1C2)NCCc1ccccc1 (stereo unspecified),12.8
19,O=C(CN1CCCCC1)Nc1ccccc1-c1ccccc1,-10.8
20,CN(Cc1ccc(Cl)s1)C(=O)CNC(=O)CNC(=O)c1ccc(Cl)cc1Cl,3.86
21,Cn1c(SCC(=O)Nc2ccccc2-c2ccccc2)nnc1-c1ccco1,-4.34
22,O=C(CCCOc1ccccc1)NCCc1nc2ccccc2[nH]1,-0.129
23,O=C(Cc1cccc(NC(=O)C2CCN(C(=O)C3CCCCC3)CC2)c1)Nc1cccc(C(=O)N2CCCC2)c1,-6.01
24,COc1ccc(-c2noc(=O)n2Cc2ccccc2Cl)cc1,4.24
25,CN1CCSc2ccc(C(=O)Nc3cccc(F)c3)cc21,-9.02
26,CC(C)c1ccc(-c2nc3ccccc3s2)cc1,2.01

row,SMILES,"activity change, negative = inhibition"
1,Cc1ccc(-n2cc(CNCCN3CCOC3=O)c(-c3ccc(F)cc3)n2)cc1,11.8
2,Cc1ccc(NC(=O)c2ccc3ncsc3c2)cc1S(=O)(=O)N(C)C,5.11
3,CN(Cc1ccc([N+](=O)[O-])cc1)c1ccccc1,-8.41
4,COc1ccc(CN2CCNC(=O)C2CC(=O)NCCCC2CCCC2)c(C)c1C (stereo unspecified),0.654
5,O=C1CCCCC1Nc1ccc(Br)cc1 (stereo unspecified),-10.6
6,C[C@@H]1CCCCO[C@@H](CN(C)C)[C@@H](C)CN([C@H](C)CO)C(=O)c2cc(NC(=O)Nc3cccc4ccccc34)ccc2O1,25
7,COc1ccc(NC(=O)CSc2n[nH]c(-c3ccncc3)n2)c([N+](=O)[O-])c1,-4.21
8,Brc1ccc(Nc2ncnc3[nH]ncc23)cc1,-3.7
9,Cc1cccc(-c2ccc([C@@H]3[C@@H](CO)N4CCCCN(S(=O)(=O)c5ccccc5C)C[C@H]34)cc2)c1,-11.1
10,C[C@@H]1CN([C@@H](C)CO)S(=O)(=O)c2ccc(Br)cc2O[C@H]1CN(C)C(=O)c1ccccc1,-10.1
11,Cc1cc(C)c(OCCN(C)Cc2ccccc2)c(Br)c1,-12.5
12,C[C@@H](Nc1nc(-c2ccccc2)nc2c1oc1ccccc12)C(=O)O,-7.93
13,CCOC(=O)c1ccc(NC(=O)c2ccc(OC(C)C)c(OC)c2)cc1,-18.6
14,O=C(C[n+]1ccc(Cc2ccccc2)cc1)Nc1ccc([N+](=O)[O-])cc1Cl,-9.82
15,O=C(OCC1COc2ccccc2O1)c1ccccc1F (stereo unspecified),-7.69
16,O=C(Nc1ccc(-c2nnc3n2CCCCC3)cc1)c1cc2ccccc2o1,-22.2
17,COc1ccc(NC(=O)c2cccc(Oc3ccc([N+](=O)[O-])cc3Cl)c2)cc1,-9.48
18,COc1cccc(NC(=O)c2ccc(-c3ccc([N+](=O)[O-])cc3)o2)c1,-18.6
19,O=C1CSC(c2cccnc2)N1Cc1ccc(Cl)c(Cl)c1 (stereo unspecified),-1.51
20,COc1ccccc1NC(=O)N1CCCCN2[C@@H](CO)[C@H](c3ccc(C#Cc4ccccc4)cc3)[C@@H]2C1,-7.55
21,C#CC(C)(C)NC(=O)c1ccc(-c2ccccc2F)cc1,-16
22,CS(=O)(=O)Nc1ccccc1C(=O)NCCSc1ccccc1,-4.79
23,COc1ccc(-c2cc(C(=O)O)nc3ccc4ccccc4c23)cc1OC,-13
24,Oc1ccc(-c2csc(Nc3ncccn3)n2)cc1,-19.3
25,CN(C)S(=O)(=O)c1ccc2oc(SCC(=O)NCC(F)(F)F)nc2c1,14.7

# Reference: PubChem BioAssay AID1035470 (Broad Institute, 2014)
